From PubChem BioAssay (NCI)
Several values for one entry are separate records, joined by “and”; a condition that tells them apart may be missing. Equal values may be shown once. About 79,000 compounds went through this panel and 15% of them were active in at least one assay; those are over-represented in the sample as a whole. Activity calls are given as the source filed them. No stated cut-off is given here; in the data, active means growth inhibition above about 70%; inactive means the rest.

Columns and labels:
[1] = NCI Yeast Anticancer Drug Screen. Data for the rad50 strain (AID 155);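 further: 0% = growth of vehicle-only cultures of the same strain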; conditions: S. cerevisiae rad50 strain growth inhibition, stronger effect = higher value; at 50.0 µM unless noted
Procedure, shortened: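 A DNA repair-deficient yeast mutant serves as the test organism; compound-induced growth inhibition is calculated against vehicle-treated cells.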

[2] = NCI Yeast Anticancer Drug Screen. Data for the mec2-1 strain (AID 157); conditions: S. cerevisiae mec2-1 strain, stronger effect = higher value; at 50.0 µM unless noted
Procedure, shortened: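 Test agents were screened against the mec2-1 yeast strain, with defined DNA repair or cell cycle alteration. Growth was scored as inhibition against vehicle-only controls.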

[3] = NCI Yeast Anticancer Drug Screen. Data for the sgs1 mgt1 strain (AID 161);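 further: 0% = growth of cultures given vehicle only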; conditions: S. cerevisiae sgs1 mgt1 strain, stronger effect = higher value; at 50.0 µM unless noted
Procedure, shortened: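 Genetically altered yeast, compound exposure, growth inhibition relative to vehicle.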

[4] = NCI Yeast Anticancer Drug Screen. Data for the cln2 rad14 strain (AID 165);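 further: 0% = growth equal to vehicle treated cultures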; conditions: S. cerevisiae cln2 rad14 strain, stronger effect = higher value; at 50.0 µM unless noted
Procedure, shortened: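 Growth of compound-exposed yeast (cln2 rad14 genotype) measured and expressed as inhibition relative to vehicle.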

[5] = NCI Yeast Anticancer Drug Screen. Data for the bub3 strain (AID 167); conditions: S. cerevisiae bub3 mutant strain, stronger effect = higher value; at 50.0 µM unless noted
Procedure, shortened: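 Inhibition values come from growth of compound-treated mutant yeast normalised to vehicle-treated controls.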

[6] = NCI Yeast Anticancer Drug Screen. Data for the mlh1 rad18 strain (AID 175); conditions: S. cerevisiae mlh1 rad18 strain growth inhibition, stronger effect = higher value; at 50.0 µM unless noted
Procedure, shortened: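 In this whole-cell yeast screen, a strain with altered DNA damage repair is challenged with compound, and its growth is measured against matched vehicle-treated controls.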

Measured: growth inhibition

O=C1C2CCC2C(=O)N1c1ccc2ccccc2c1 (stereo not given)
inactive: [1] -38.5% | [2] -1% | [3] 0.35% | [4] -17.9% | [5] 12.6% | [6] 6.75%

OCC1OC(n2cnc3c2NC=NC[C@H]3O)C(O)C1O (stereo not given in full)
inactive: [1] 32.4% | [2] -3.8% | [3] 25.4% | [4] -7.55% | [5] 6.25% | [6] 25.8%

O=c1[nH]cc(Br)c(=O)[nH]1
inactive: [1] 28.8% | [2] 19.7% | [3] 13.7% | [4] 9.3% | [5] 21.9% | [6] 37%

CC12C(=C(C#N)C(=N)N1c1ccc(Cl)c(Cl)c1)C=C(O)CC2SCCS(=O)(=O)O (stereo not given)
inactive: [1] 13.2% | [2] 1.4% | [3] -1% | [4] 27.4% | [5] -11.4% | [6] 10.8%

Cc1nc2ncnc(N)c2[nH]1
inactive: [1] 3.55% | [2] -11% | [3] -12.5% | [4] -28.7% | [5] 11.2% | [6] -5.95%

C(=C1CCCCC1)c1ccccn1
inactive: [1] -9.2% | [2] 24.9% | [3] -10.7% | [4] -23.3% | [5] -18.8% | [6] -24.9%

CC(=O)Nc1cc(C(=O)Nc2cc(C(=O)Nc3cc(C(=O)Nc4cc(C(=O)Nc5cc(C(=O)NCCC(=O)NCCCN(C)C)n(C)c5)n(C)c4)n(C)c3)n(C)c2)n(C)c1
inactive: [1] 9.7% | [2] -41.5% | [3] -18.6% | [4] -4% | [5] -31.9% | [6] -37.8%

Cc1cc(C(C)(C)C)cc(CNC2CCCCC2)c1O
inactive: [1] -4.35% | [2] -27.4% | [3] -25.4% | [4] -18% | [5] -35.2% | [6] 10.2%

Cc1ccc(NC(=O)CC/C(CC(=O)C(C)(C)C)=N/NC(=O)c2cc3ccccc3cc2O)cc1C
inactive: [1] 27.9% | [2] 21.1% | [3] 0.35% | [4] -0.35% | [5] 28.4% | [6] 14.8%

Nc1ncnc(N)c1NC(=O)c1cccnc1
inactive: [1] 8.7% | [2] -6% | [3] 7.65% | [4] -40% | [5] -2.05% | [6] 5.5%

CCCCCCCC[n+]1ccc(C#N)cc1
inactive: [1] 11.7% | [2] 4% | [3] 14.3% | [4] 15.9% | [5] 5.65% | [6] 19%

N#C/C(=C\c1ccc2ccccc2c1)C(=O)c1ccccc1
inactive: [1] 13.7% | [2] -14.3% | [3] -15.3% | [4] 17.8% | [5] -17.7% | [6] -47.7%

CC/C(C)=N\NS(=O)(=O)c1ccc(NC(C)=O)cc1
inactive: [1] -5% | [2] -14.3% | [3] 18.1% | [4] 20.8% | [5] -33.5% | [6] -0.7%

CCN(CC)c1ccc2c(c1)C(=O)c1ccccc1-2
inactive: [1] -6.7% | [2] 27.6% | [3] 14.2% | [4] 15.8% | [5] 38.8% | [6] 30.6%

CC(=O)Oc1cc(OC(C)=O)c2c(OC(C)=O)c3c(OC(C)=O)cc(C)cc3cc2c1
inactive: [1] 40.5% | [2] 19.8% | [3] 39.5% | [4] 31.6% | [5] 9.3% | [6] 20.1%

O=C(O)c1cc([N+](=O)[O-])c(O)c2ccccc12
inactive: [1] 9.15% | [2] 2.8% | [3] 6.1% | [4] -22.1% | [5] -16.1% | [6] 21.8%

COc1cc2c(cc1OC)C(C(N)=O)NCC2 (stereo not given)
inactive: [1] 10.2% | [2] -35.8% | [3] 25.6% | [4] 12.2% | [5] -7% | [6] 17.6%

O=C1/C(=C/c2cccnc2)SC(=S)N1Cc1ccco1
inactive: [1] 2.7% | [2] -21.1% | [3] -8.85% | [4] 40% | [5] -6.45% | [6] 1.45%

CC1=C(C)C(C#N)(C(=O)CBr)C(=N)O1 (stereo not given)
inactive: [1] 37.4% | [2] 28.1% | [3] 44% | [4] 0% | [5] 33.1% | [6] 68.2%

O=c1cnn2c(n1)OC1C(O)C(CO)OC12 (stereo not given)
inactive: [1] 3.55% | [2] -2.5% | [3] 9.6% | [4] -21.7% | [5] -11.7% | [6] 22%

COc1ccc(/C(Cc2ccccc2)=N/Nc2ccc([N+](=O)[O-])c([N+](=O)[O-])c2)cc1
inactive: [1] 48.1% | [2] -8.15% | [3] 23.5% | [4] 6.35% | [5] 9.7% | [6] 20.1%

CCOc1ccc(OCC)c(NC=O)c1
inactive: [1] -9% | [2] -20.1% | [3] -6.75% | [4] 8.4% | [5] -11.8% | [6] 2.95%

CC(C)CCCC(C)C1CCC2C3CC4OC45CC(O)CCC5(C)C3CCC12C (stereo not given)
inactive: [1] 42.4% | [2] 18.1% | [3] 47.7% | [4] 7.3% | [5] -1.1% | [6] 29.4%

NC1(CC(=O)O)CCN(Cc2ccccc2)CC1
inactive: [1] 4.05% | [2] 13% | [3] 3.9% | [4] -7.05% | [5] -1.15% | [6] 2.4%

CNC(=O)c1n[nH]nc1Sc1c([N+](=O)[O-])ncn1C
inactive: [1] -39% | [2] -43% | [3] -34.1% | [4] -34.2% | [5] -20.6% | [6] -29.4%

COc1ccc(C(c2ccc(OC)cc2)N2C(=O)CCC2C(=O)O)cc1 (stereo not given)
inactive: [1] -28.6% | [2] 21.2% | [3] -48.8% | [4] 17.1% | [5] -1% | [6] -12.6%

CS(=O)(=O)OC1Cc2ccccc2C1
inactive: [1] 12.6% | [2] -0.3% | [3] -2.35% | [4] -6.1% | [5] -5% | [6] 9.9%

COc1ccc2c(c1)Cc1cc(NC(C)=O)ccc1-2
inactive: [1] -4.55% | [2] -11.2% | [3] 21.5% | [4] -47.9% | [5] 4.1% | [6] 13.1%

C=C(CC(O)(C(F)(F)F)C(F)(F)F)CC(O)(C(F)(F)F)C(F)(F)F
inactive: [1] 64.8% | [3] 63.9% | [4] 65.6%
active: [2] 94.5% | [5] 95% | [6] 95%

COc1ccc(C(=O)CN2CCN(c3ccccc3)CC2)cc1
inactive: [1] 14.7% | [2] -7.05% | [3] 17.1% | [4] -52.6% | [5] 23% | [6] 5.35%

COc1ccc(Cl)cc1N
inactive: [1] -14.3% and 17.1% | [2] -15.6% and -4% | [3] -12.7% and -2.8% | [4] 8.35% and 22.1% | [5] 3.25% and -3.2% | [6] -7.55% and 16.1%

CC(C)CC(=O)/C=C\c1ccco1
inactive: [1] -15.2% | [2] -33.5% | [3] 1.05% | [4] 1.3% | [5] -10.5% | [6] -7.45%

CC(=O)[CH-]C(=O)c1ccccc1.CC(=O)[CH-]C(=O)c1ccccc1.CC[C@H](/C=C/C(C)[C@H]1CCC2[C@@H]3CC=C4C[C@@H]([O-])CC[C@]4(C)C3CC[C@@]21C)C(C)C.CC[C@H](/C=C/C(C)[C@H]1CCC2[C@@H]3CC=C4C[C@@H]([O-])CC[C@]4(C)C3CC[C@@]21C)C(C)C.Cl.[Ti+4] (stereo not given in full)
inactive: [1] 8% | [2] 2.65% | [3] 19.3% | [4] -12.1% | [5] 24.6% | [6] 9.55%

CC(C)(C)c1ccc(C(C)(C)C)c(N2C(=O)c3ccc4c5ccc6c7c(ccc(c8ccc(c3c48)C2=O)c75)C(=O)N(c2cc(C(C)(C)C)ccc2C(C)(C)C)C6=O)c1
inactive: [1] -15.2% | [2] -7.9% | [3] -4.25% | [4] -6.2% | [5] -11.9% | [6] -6.8%

CCOC(=O)c1cn[nH]c1C
inactive: [1] 1.35% | [2] -0.9% | [3] -2.2% | [4] -21.4% | [5] -3.05% | [6] -1.95%
